# Measurements published in ChEMBL document CHEMBL3988442, “University of Dundee, Small-Polar-MMV Screening Library” (2021).
# For some of these results: Results with a measured potency or affinity are listed apart.
# How the values were obtained:
# Parameters in all cases: scale not given: direction of the effect not stated beside the values
# [1] = biological target: Protein translocase subunit SecA (Escherichia coli (strain K12)) (UniProt P10408); experiment: Assay to Identify E. coli SecA ATPase Inhibitors; format: functional; settings: 30 µM
# [2] = biological target: T1, Ubiquitin-activating enzyme e1, putative (Leishmania donovani (strain BPK282A1)) (UniProt E9BSI1); experiment: Leishmania donovani Ubiquitin Activating Enzyme (LdE1); format: functional; settings: 30 µM
# T1 sequence (whole entry): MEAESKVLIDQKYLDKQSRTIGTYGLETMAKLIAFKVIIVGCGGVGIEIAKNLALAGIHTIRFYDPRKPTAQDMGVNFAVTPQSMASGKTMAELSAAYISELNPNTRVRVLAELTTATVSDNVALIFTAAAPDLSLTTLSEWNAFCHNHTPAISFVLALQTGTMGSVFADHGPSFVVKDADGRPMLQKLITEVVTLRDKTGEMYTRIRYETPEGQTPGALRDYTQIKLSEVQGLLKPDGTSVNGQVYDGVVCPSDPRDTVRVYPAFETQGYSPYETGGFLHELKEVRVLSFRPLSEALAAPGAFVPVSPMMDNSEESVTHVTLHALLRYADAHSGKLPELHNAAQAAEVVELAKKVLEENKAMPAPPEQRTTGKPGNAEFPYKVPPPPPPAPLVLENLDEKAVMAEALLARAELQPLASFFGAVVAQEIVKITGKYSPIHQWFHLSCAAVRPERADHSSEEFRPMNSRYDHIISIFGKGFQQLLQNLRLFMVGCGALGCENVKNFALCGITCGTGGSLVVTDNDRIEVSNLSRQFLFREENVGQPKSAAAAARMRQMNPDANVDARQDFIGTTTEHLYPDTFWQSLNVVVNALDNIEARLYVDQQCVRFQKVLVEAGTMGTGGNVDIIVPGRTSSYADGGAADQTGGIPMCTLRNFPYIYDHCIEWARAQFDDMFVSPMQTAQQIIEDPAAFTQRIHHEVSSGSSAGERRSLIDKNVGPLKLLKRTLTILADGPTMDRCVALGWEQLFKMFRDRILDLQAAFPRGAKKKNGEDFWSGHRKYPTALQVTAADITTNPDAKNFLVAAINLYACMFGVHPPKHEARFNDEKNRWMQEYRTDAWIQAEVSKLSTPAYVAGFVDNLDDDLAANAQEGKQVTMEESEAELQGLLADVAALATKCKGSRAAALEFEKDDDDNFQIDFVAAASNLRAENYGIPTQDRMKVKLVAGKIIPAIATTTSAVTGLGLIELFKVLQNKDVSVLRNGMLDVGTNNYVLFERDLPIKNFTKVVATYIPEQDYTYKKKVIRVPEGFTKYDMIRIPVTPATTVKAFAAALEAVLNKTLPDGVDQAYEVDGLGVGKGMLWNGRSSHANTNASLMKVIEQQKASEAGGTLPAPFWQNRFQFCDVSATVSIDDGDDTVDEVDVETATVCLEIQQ
# [3] = biological target: AMP-activated protein kinase, AMPK (Homo sapiens) (UniProt P54646+O43741+P54619+Q9UGJ0+Q9Y478+Q13131+Q9UGI9); experiment: AMP-dependent Kinase enzyme assay. An in vitro enzyme assay that detects ADP turnover that is directly proportional to AMPK activity. This uses naive AMPK that is activated during the assay with MK-8722; format: functional; settings: 30 µM
# [4] = biological target: Sialic acid-binding Ig-like lectin 9 (Homo sapiens) (UniProt Q9Y336); experiment: Hs-Siglec9 ALPHAscreen SOP 20170721; settings: 10 µM
# [5] = tested on: Trypanosoma cruzi; experiment: Trypanosoma cruzi phosphomannomutase and mannose-1-phosphate guanylyltransferase assay; format: functional; settings: 10 µM
# [6] = biological target: T2, Arginase-2, mitochondrial (Homo sapiens) (UniProt P78540); experiment: in vitro enzyme assay to detect the production of urea directly proportional to the activity of Arginase II; format: functional; settings: 33.3 µM; also: in the data most compounds retested in dose-response had high values
# T2 sequence (whole entry): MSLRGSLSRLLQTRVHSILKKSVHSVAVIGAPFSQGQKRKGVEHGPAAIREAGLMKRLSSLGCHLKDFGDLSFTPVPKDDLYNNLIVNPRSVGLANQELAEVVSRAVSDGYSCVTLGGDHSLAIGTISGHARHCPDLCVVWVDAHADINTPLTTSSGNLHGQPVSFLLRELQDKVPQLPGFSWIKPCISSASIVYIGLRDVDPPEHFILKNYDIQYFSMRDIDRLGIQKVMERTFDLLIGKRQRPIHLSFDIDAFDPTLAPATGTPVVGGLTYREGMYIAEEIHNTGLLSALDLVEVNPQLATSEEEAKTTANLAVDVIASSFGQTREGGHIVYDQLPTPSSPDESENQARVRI
# [7] = biological target: T3, Proteasome subunit beta (Trypanosoma cruzi) (UniProt O96673); experiment: Trypanosoma cruzi proteasome chymotrypsin-like activity (TcProtChymo) assay.; also: in the data most compounds retested in dose-response had high values; format: functional; settings: 9.37 µM
# T3 sequence (whole entry): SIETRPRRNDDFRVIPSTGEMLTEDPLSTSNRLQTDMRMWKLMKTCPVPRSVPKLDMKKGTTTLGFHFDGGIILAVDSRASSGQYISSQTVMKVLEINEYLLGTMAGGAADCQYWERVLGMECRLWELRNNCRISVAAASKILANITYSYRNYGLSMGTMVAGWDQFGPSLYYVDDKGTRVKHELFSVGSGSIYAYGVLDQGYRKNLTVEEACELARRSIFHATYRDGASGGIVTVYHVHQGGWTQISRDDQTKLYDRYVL
# [8] = species on record: Homo sapiens; experiment: To identify inhibition of the IFN signalling (Jak-Stat) pathway via expression of an eGFP reporter gene under the control of an IFN-stimulated response element (ISRE) containing MxA promoter.; format: functional; settings: 30 µM
# [9] = biological target: T4, Tyrosyl-tRNA synthetase, putative (Trypanosoma cruzi (strain CL Brener)) (UniProt Q4DSP6); experiment: Trypanosoma cruzi tyrosyl tRNA synthetase (TcYRS) _High Tyrosine SOP; format: functional; settings: 30 µM; also: in the data most compounds retested in dose-response had high values
# T4 sequence (whole entry): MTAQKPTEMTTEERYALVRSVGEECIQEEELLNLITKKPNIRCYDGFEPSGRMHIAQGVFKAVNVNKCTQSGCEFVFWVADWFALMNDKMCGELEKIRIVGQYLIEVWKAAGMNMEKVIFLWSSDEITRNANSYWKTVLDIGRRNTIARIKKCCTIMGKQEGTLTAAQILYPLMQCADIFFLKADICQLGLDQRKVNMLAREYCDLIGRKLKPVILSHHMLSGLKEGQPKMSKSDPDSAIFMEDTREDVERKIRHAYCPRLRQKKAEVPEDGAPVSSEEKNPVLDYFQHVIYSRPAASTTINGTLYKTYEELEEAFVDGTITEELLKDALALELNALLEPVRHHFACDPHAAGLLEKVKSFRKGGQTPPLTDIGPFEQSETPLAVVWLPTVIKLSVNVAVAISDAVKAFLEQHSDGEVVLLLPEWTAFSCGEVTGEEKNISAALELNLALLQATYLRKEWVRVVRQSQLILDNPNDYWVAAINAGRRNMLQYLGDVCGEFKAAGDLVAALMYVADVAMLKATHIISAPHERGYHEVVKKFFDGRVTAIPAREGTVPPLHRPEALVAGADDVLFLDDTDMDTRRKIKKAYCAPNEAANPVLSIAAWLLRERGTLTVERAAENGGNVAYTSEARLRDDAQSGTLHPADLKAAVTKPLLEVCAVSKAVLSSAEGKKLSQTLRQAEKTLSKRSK
# [10] = biological target: T4, Tyrosyl-tRNA synthetase, putative (Trypanosoma cruzi (strain CL Brener)); experiment: Trypanosoma cruzi tyrosyl tRNA synthetase (TcYRS) SOP; format: functional; settings: 30 µM
# [11] = biological target: Chromo domain-containing protein 1 (Saccharomyces cerevisiae (strain ATCC 204508 / S288c) (Baker's yeast)) (UniProt P32657); experiment: ScCHD-1 Enzyme Inhibition Assay; format: functional; settings: 30 µM; also: in the data most compounds retested in dose-response had high values
# Chromo domain-containing protein 1 (Saccharomyces cerevisiae (strain ATCC 204508 / S288c) (Baker's yeast)), sequence (P32657 whole entry, the tested form may be a part): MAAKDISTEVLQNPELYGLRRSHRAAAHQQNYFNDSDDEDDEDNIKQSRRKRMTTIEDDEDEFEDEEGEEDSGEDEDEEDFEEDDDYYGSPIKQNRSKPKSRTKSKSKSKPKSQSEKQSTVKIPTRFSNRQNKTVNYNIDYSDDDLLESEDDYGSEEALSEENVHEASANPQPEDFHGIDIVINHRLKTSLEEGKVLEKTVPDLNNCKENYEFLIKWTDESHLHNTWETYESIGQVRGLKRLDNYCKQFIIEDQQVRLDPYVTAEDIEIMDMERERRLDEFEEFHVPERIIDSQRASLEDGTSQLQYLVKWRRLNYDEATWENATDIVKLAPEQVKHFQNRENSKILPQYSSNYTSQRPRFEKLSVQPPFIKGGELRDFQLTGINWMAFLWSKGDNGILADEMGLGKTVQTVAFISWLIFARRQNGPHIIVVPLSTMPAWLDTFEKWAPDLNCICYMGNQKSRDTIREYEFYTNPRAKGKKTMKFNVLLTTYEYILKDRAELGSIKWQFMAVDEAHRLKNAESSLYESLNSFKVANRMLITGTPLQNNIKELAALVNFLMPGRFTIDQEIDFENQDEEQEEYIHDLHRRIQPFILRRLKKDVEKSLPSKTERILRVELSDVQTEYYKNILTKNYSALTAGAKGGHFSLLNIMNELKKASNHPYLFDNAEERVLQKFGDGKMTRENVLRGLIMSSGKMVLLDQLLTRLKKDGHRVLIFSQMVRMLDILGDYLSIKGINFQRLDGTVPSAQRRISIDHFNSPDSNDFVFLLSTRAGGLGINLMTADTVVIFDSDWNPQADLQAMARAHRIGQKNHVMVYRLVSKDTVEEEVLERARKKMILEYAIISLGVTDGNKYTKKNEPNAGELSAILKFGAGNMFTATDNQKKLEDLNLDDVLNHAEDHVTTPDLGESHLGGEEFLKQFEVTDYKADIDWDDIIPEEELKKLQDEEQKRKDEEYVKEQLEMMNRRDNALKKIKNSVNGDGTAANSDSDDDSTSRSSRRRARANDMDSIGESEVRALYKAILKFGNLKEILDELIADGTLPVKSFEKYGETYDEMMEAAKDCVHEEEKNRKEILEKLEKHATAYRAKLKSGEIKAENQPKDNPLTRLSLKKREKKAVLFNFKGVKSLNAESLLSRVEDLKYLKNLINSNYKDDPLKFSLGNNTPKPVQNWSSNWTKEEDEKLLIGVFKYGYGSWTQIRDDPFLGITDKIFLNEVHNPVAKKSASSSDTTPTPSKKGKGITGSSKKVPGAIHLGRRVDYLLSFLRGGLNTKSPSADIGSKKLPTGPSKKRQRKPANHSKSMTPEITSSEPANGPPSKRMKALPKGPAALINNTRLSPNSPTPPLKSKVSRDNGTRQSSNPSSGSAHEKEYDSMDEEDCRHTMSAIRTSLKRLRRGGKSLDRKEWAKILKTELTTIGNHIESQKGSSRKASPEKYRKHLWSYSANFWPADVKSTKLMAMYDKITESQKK
# Sialic acid-binding Ig-like lectin 9 (Homo sapiens), sequence (Q9Y336 whole entry): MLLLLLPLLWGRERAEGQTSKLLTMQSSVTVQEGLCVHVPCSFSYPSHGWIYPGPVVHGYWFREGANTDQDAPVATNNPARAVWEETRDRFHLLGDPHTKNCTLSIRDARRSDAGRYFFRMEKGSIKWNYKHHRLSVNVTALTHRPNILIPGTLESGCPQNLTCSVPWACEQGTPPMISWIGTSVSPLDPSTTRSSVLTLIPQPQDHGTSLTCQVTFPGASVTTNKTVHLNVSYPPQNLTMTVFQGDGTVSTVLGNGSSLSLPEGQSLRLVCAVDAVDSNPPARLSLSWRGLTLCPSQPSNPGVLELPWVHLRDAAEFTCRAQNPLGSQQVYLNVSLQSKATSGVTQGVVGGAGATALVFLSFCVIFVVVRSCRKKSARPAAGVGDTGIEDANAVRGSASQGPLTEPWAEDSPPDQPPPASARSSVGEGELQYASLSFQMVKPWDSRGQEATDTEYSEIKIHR
# Protein translocase subunit SecA (Escherichia coli (strain K12)), sequence (P10408 whole entry): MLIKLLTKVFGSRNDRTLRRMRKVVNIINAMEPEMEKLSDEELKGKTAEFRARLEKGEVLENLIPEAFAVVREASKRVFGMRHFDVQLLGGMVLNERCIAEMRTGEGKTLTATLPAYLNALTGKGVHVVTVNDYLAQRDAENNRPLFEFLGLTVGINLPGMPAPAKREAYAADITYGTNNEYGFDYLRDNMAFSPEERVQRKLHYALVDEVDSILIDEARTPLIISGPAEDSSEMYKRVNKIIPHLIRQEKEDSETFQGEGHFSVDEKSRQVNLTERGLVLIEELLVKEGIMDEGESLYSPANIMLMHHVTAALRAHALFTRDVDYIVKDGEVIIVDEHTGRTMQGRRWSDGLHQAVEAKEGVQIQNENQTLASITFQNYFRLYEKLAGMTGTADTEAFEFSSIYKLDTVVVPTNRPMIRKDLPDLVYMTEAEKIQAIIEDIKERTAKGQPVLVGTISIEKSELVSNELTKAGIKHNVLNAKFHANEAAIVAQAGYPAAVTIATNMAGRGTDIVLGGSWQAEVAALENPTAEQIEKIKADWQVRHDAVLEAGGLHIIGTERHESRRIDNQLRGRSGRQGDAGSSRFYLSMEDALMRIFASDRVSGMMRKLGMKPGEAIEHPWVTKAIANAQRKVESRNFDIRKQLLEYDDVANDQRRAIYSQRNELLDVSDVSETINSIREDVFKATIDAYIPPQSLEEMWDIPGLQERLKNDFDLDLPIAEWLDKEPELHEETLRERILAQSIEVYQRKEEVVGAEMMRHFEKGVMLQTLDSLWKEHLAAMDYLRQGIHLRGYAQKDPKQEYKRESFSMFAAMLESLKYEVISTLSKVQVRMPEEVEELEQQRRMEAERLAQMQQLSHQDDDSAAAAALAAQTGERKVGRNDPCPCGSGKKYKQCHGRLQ
SMILES,Percent Effect [1] [%],Percent Effect [2] [%],Percent Effect [3] [%],Percent Effect [4] [%],Percent Effect [5] [%],Percent Effect [6] [%],Percent Effect [7] [%],Percent Effect [8] [%],Percent Effect [9] [%],Percent Effect [10] [%],Percent Effect [11] [%]
O=C(c1cnc(-c2ccco2)s1)N1CCCC1Cn1cccn1 (stereo not drawn),-4.62,3.8,8.45,0.321,2.97,1.5,9.09,13,7.29,5.06,0.437
N#Cc1ccnc(N2CCN(C(=O)Cc3ccc4c(c3)CCO4)CC2)c1,-5.74,21.1,-3.75,4.19,5.83,0,13.4,1.61,2.45,19.5,-11.9
Cc1cnn(CCC(=O)N2CCN(c3nc(C)cs3)CC2)c1,-5.41,17.7,-10.1,9.63,5.76,-2.66,11.6,1.73,4.43,24.1,-8.6
CN(C)c1ccc(CC(=O)N[C@@H]2CCNC[C@H]2O)cc1,-6.67,5.41,-14.5,7.45,2.05,0.744,-1.46,-17.6,7.53,11.1,-2.77
COCCN1CCC(CNC(=O)c2cc(C)cc(C)c2)C1 (stereo not drawn),-6.49,10.5,-7.62,15.5,6.26,-1.8,8.88,-10.5,6.4,13.6,-4.84
CCc1csc(C2CCCN(C(=O)C3=NN(CC)C(=O)CC3)C2)n1 (stereo not drawn),-3.73,7.79,-3.68,5.23,6.37,2.13,-5.07,11.1,4.85,12.2,-7.52
Cc1csc(Nc2cc(C3CCCCN3C)nc(C)n2)n1 (stereo not drawn),1.97,8,7.4,-13.6,-5.71,3.5,17.5,14.7,4.25,6.41,-0.0696
COC(=O)CCN1CCCC1c1cccc2c1OCCO2 (stereo not drawn),-3.03,-2.67,-0.184,36,-0.682,-2.6,-1.92,5.8,3.83,3.7,3.53
